In the library only some 2.8% were active in any assay of this set; here they are far more common.
KCNH2 3.1 block – qHTS for Inhibitors of KCHN2 3.1: Mutant qHTS. Potassium voltage-gated channel subfamily H member 2, brain isoform KCNH2 3.1 (human). U2OS KCNH2 3.1, thallium flux FluxOr; hits give low values. activity change, % (tested at about 1.8 µM). 340,000 compounds, 0.95% hits. AID 720553, 2013;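 active means maximum activity change below -70%; inconclusive means maximum activity change from -70% to -50%; inactive means maximum activity change above -50%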;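 further: thallium influx rate constant from kinetic fluorescence after stimulation buffer; on the % scale 0 is the no-effect control and ±100 the full control effect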
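Steps: virus added to U2OS suspension (4 h, RT, dark); medium with 10% FBS added, cells plated, 37 C overnight; FluxOr/Red40 loading buffer 45 min RT; stimulation buffer, 2 min kinetic read; rate constant normalized.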
GLP-1R inv ag – qHTS of GLP-1 Receptor Inverse Agonists (Inhibition Mode); Potency, µM (titrated, usually from 38.3 µM), for inactives: at the highest dose activity change, negative = inhibition, hits mostly inhibitors; HEK293 GLP-1R CRE-luciferase, luminescence, 24 h; GLP-1R form is constitutively active; 410,000 compounds, 1.6% hits; further: potency means the concentration at half of the fitted maximal effect; on the % scale 0 is the no-effect control and ±100 the full control effect; nearly all actives have a fitted effect of over 55% in size
Target sequence (P43220 whole entry, looked up): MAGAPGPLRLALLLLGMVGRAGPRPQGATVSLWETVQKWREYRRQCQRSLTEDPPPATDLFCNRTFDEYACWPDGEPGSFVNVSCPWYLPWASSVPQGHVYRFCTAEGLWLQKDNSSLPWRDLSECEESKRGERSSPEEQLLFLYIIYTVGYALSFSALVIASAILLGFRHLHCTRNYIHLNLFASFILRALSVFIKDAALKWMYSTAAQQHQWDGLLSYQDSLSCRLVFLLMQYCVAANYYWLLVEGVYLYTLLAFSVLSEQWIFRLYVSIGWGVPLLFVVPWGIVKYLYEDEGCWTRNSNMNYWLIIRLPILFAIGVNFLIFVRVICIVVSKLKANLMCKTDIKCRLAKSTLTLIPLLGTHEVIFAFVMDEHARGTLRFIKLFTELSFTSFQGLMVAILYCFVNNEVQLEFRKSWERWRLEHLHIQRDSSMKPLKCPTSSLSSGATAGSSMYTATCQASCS
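Stable HEK293 clone (constitutively active GLP-1R + cAMP-response luciferase); 200 cells/uL plated, 12 h pre-culture, compound 24 hr, 37 deg C/5% CO2; detection reagent 12 min RT; luminescence.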
GLS inh – qHTS for Inhibitors of Glutaminase (GLS). Glutaminase kidney isoform, mitochondrial (Homo sapiens), O94925. GLS enzymatic activity, qHTS titration. Potency, µM (top dose mostly 45.5 µM), for inactives: top-dose activity change, negative = inhibition, actives largely listed as inhibitors. 410,000 compounds, 0.21% hits. AID 624170, 2012; further: potency means the concentration at half of the fitted maximal effect; on the % scale 0 is the no-effect control and ±100 the full control effect
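Glutamate formation by hKGA was monitored fluorometrically using coupled glutamate oxidase, HRP and Amplex Red. Substrate was added as 1 mM L-glutamine solution; incubation was 30 min at RT after an initial read.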
GLP-1R agonist – qHTS of GLP-1 Receptor Agonists; Glucagon-like peptide 1 receptor (Homo sapiens), P43220; AID 624172, 2012; 380,000 compounds, 0.007% hits; HEK293 GLP-1R CRE-luciferase, luminescence, 4-6 h; cells express a hypersensitive GLP-1R form; Potency, µM (titrated, usually from 45.6 µM), for inactives: at the highest dose activation, usual class: activators; further: potency means the concentration at half of the fitted maximal effect; % of control where 0% means no effect
hERG WT inh – qHTS for Inhibitors of KCHN2 3.1: Wildtype qHTS; Voltage-gated inwardly rectifying potassium channel KCNH2 (Homo sapiens), Q12809; U2OS, BacMam KCNH2, thallium flux FluxOr; hits give low values; activity change, % at 1.84 µM; 340,000 compounds, 0.37% hits; AID 720551, 2013;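 active means maximum activity change below -70%; inconclusive means maximum activity change between -70% and -50%; inactive means maximum activity change above -50%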; further: on the % scale 0 is the no-effect control and ±100 the full control effect
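U2OS cells were transduced with wild-type KCNH2 virus (2.03 x 10^8 / mL) for 4 h at room temperature, then cultured overnight at 37 C. Thallium flux was read with FluxOr dye. Rate constants were normalized to DMSO controls.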
GLP1R cytotox – qHTS of GLP-1 Receptor Inverse Agonists: Cytotox Screen | HEK293 cAMP-luciferase reporter cells, luminescence, 24 h | Potency, µM (highest dose often 38.3 µM), inactives show top-dose activity change, negative = inhibition, hits mostly inhibitors | 410,000 compounds, 0.13% hits | AID 624418, 2012;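 further: loss of luciferase light is scored as toxicity; potency means the concentration at half of the fitted maximal effect; on the % scale 0 is the no-effect control and ±100 the full control effect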
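1536-well qHTS counterscreen of the MLSMR; 200 cells/uL, 12 h pre-incubation, 23 nL cpd, 24 h at 37 deg C 5% CO2, luciferase detection reagent, 12 min RT, luminescence. Inhibition = undesired.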
Numbers without * were called inactive; i = inactive; ? = inconclusive; nt = not tested or not shown; ! = a repeat was not active. Unless noted, the call rests on the fitted dose curve; in most records, active means well fitted curve in the direction sought with a large enough effect; inconclusive means small, poorly fitted or top-dose-only effect, or another doubt; inactive means no such curve, though single readings can be large; an effect the other way counts as inactive or inconclusive.

SMILES	KCNH2 3.1 block	GLP-1R inv ag	GLS inh	GLP-1R agonist	hERG WT inh	GLP1R cytotox
CCOc1ccc(/C=C/C2=CC(C)(C)NC(=S)N2)cc1	11	?	?	5%	-5	5.6µM*
CCOC(=O)c1ccc(NC(=O)CCNS(=O)(=O)c2cc(Br)cnc2N)cc1	-6	?	7%	5%	-6	-9%
CC1(C(=O)NCc2ccccc2)Cc2c(-c3ccc4c(c3)OCO4)ccnc2O1 (configuration not stated)	nt	2.8µM*	1%	10%	nt	-25%
O=C(COc1ccc(Br)cc1)Nc1ccccc1C(=O)NC1CC1	-12	-6%	-3%	19%	-1	-9%
O=C1c2[nH]nc(-c3ccccc3O)c2C(c2cccc(Cl)c2)N1CC1CCCO1 (configuration not stated)	-191*	?	17%	1%	-137*	?
CCC1(c2ccccc2)SC(N)=NC1=O (configuration not stated)	1	0%	0%	-4%	25	0%
Cc1ccc(C)c(NC(=S)NCCSc2ccc(Cl)cc2)c1	19	?	0%	-3%	-7	?
COc1cccc(NC(=O)CN(C)C(=O)C23CC4CC(CC(Cl)(C4)C2)C3)c1	-32	7.9µM*	-2%	2%	-18	-14%
NNC(=O)CN1C(CN2CCOCC2)=Nc2ccc(Br)cc2C1c1ccccc1 (configuration not stated)	-73*	?	14%	-7%	-32	-23%
COC(=O)C1=C(C)N(Cc2ccc(C)cc2)C(=O)/C1=C\c1cc(OC)c(OC)c(OC)c1	1	4.5µM*	-10%	2%	i	-20%
C[C@@H](CN1CCC(Cc2ccccc2)CC1)[C@@H](O)c1ccc(O)cc1	-217*	?	-4%	-3%	37	1%
COc1ccc(C(=O)NC(=S)N2CCN(c3ccccc3OC)CC2)cc1	-7	?	15%	2%	-5	4.5µM*
COc1cc(OC)cc(C(=O)Nc2nc(CC(=O)NCc3ccccc3OC)cs2)c1	12	10µM*	-1%	-14%	-8	?
COC(=O)c1cc2c(n1S(=O)(=O)c1ccc(C)cc1)C(=O)C(=O)c1[nH]cc(C(=O)OCc3ccccc3)c1-2	nt	?	-17%	-17%	-21	4µM*
Clc1ccccc1NN=Cc1ccccn1	-11	4µM*	-3%	5%	6	-16%
Cn1cccc1CNC(=O)Nc1ccccc1	-7	0%	3%	0%	-28	12%
O=C(Nc1nnc2n1CCS2)c1ccccc1C(F)(F)F	nt	9%	-7%	-2%	nt	5%
Cc1ccc(NC(=O)Cn2c(=O)n(Cc3ccc(F)cc3)c(=O)c3cccnc32)cc1C	nt	5%	-6%	nt	nt	-2%
Cc1cc(F)ccc1S(=O)(=O)Nc1ccccc1C(=O)Nc1ccccc1-c1nc2ccccc2[nH]1	-5	6.3µM*	3%	-20%	-5	?
CCOC(=O)Cn1c(-c2ccccc2)cc(SC)c(C#N)c1=O	-19	10µM*	4%	17%	3	4%
Cc1ccc(NC(=O)Cn2c(=O)n(Cc3ccco3)c(=O)c3sc4ccccc4c32)cc1C	nt	-4%	2%	-1%	nt	0%
